Laboratory results published in PubChem BioAssay (NCATS).
Several values for one entry are separate records, joined by “and”; a condition that tells them apart may be missing. Equal entries are not always repeated. A number with no mark means an inactive call. Inconclusive results are not listed. A call without a number means that no potency is given here. Activity calls are given as the source filed them. Unless noted, calls come from the whole dose curve.

What was measured:
[1] = target: Estrogen receptor (Homo sapiens) (UniProt P03372); test: qHTS assay for small molecule agonists of estrogen receptor alpha signaling (AID 588514); note: nearly all actives have a fitted effect of over 70% in size
Chain of Estrogen receptor (Homo sapiens) (P03372 whole entry, looked up): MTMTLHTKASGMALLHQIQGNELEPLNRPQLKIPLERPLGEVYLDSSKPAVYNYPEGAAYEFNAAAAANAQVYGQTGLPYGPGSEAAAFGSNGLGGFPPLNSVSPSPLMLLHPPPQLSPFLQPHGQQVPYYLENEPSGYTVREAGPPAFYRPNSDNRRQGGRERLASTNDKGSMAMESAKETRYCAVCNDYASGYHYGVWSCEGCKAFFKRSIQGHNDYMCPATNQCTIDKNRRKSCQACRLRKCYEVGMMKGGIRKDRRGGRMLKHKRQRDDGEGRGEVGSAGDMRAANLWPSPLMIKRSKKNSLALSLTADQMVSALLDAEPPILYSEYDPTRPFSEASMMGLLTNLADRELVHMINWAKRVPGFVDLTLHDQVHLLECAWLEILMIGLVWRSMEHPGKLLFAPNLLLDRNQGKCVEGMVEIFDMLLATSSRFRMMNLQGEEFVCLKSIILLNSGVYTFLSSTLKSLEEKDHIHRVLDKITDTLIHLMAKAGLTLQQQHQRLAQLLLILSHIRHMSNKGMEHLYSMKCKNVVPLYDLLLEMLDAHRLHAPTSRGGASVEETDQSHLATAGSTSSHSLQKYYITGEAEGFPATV
In short: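 Read-out: CCF4 fluorescence from a beta-lactamase reporter in ER-alpha-UAS-bla HEK 293 cells after 18 hrs of compound exposure at 37 C. Normalized to 20 nM 17-beta-estradiol (100%) and DMSO (0%).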

[2] = target: Bile acid receptor (Homo sapiens) (UniProt Q96RI1); test: qHTS assay for small molecule antagonists of farnesoid X receptor signaling (AID 588526)
Chain of Bile acid receptor (Homo sapiens) (Q96RI1 whole entry, looked up): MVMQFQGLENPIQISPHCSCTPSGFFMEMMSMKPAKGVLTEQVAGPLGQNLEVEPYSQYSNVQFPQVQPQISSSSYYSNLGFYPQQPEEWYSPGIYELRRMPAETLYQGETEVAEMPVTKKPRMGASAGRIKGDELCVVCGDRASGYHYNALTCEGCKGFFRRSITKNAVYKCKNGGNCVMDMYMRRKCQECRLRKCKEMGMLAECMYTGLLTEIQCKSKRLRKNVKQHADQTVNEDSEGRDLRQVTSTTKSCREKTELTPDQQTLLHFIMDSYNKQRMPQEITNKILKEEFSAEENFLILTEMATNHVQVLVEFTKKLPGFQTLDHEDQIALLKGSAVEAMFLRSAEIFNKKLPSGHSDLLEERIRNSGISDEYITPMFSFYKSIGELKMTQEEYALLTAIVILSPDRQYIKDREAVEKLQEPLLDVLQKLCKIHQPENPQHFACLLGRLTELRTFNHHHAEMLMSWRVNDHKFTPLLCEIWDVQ
In short: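 Concentration-response titrations were fitted to the Hill equation for half-maximal inhibition and maximal response, with data normalised to 50 uM chenodeoxycholic acid and DMSO control wells. Cells: FXR-UAS-bla HEK293T, dialyzed FBS.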

[3] = target: Peroxisome proliferator-activated receptor gamma (Homo sapiens) (UniProt P37231); test: qHTS assay for small molecule antagonists of peroxisome proliferator-activated receptor gamma signaling (AID 588537; active = well fitted inhibition curve with a large enough effect in the signal ratio, with a control signal flat, not every such curve was filed as active; the % refers to the signal ratio;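 note: reporter cells co-stimulated with 50 nM rosiglitazone agonist during compound treatment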)
Chain of Peroxisome proliferator-activated receptor gamma (Homo sapiens) (P37231 whole entry, looked up): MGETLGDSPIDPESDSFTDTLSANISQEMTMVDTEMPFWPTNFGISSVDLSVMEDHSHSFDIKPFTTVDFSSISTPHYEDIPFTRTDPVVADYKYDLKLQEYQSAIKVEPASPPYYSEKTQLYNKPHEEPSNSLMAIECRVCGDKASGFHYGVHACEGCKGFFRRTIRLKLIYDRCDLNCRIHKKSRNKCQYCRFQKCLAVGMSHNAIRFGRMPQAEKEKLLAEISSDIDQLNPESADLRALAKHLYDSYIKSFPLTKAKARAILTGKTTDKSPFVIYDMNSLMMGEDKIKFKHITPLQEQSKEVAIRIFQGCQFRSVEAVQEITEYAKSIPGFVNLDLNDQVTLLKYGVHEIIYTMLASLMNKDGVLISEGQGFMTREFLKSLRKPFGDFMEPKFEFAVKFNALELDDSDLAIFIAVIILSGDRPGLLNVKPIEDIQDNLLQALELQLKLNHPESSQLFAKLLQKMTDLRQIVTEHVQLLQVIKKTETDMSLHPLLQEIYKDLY
In short: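 HEK293 cells, PPAR-gamma-UAS-bla, 3000/well. Pre-incubation 6-6.5 h, 37 C. Compound titration with rosiglitazone 50 nM final, 16 h. CCF4 dye, 2 h RT, dual-emission fluorescence.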

[4] = qHTS assay for small molecule agonists of the antioxidant response element (ARE) signaling pathway (AID 651741; active = well fitted activation curve with a large enough effect in the signal ratio; the % refers to the signal ratio; note: potency is the fitted concentration of half-maximal effect)
In short: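 Beta-lactamase reporter expression driven by the antioxidant response element in HepG2 cells was detected by fluorescence with LiveBLAzer B/G FRET substrate (2 h, room temperature) following 16 h compound treatment at 37 C.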

[5] = qHTS assay for small molecule activators of the nuclear factor-kappa B (NF-kB) signaling pathway (AID 651749; active = well fitted activation curve with a large enough effect in the signal ratio; the % refers to the signal ratio; note: series mostly up to about 77 µM); conditions: NF-kB-bla ME-180 cells, beta-lactamase FRET ratio, 16 h; activation: stronger effect = higher value
In short: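 Beta-lactamase reporter expression, controlled by NF-kB response elements in ME-180 cells, was quantified fluorometrically via FRET disruption; cells at 2,000/well had been incubated with 23 nL test compound for 16 hr.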

[6] = qHTS assay for small molecule activators of the human pregnane X receptor (PXR) signaling pathway (AID 720659; call rule not given here)
[7] = target: Androgen receptor (Homo sapiens) (UniProt P10275); test: qHTS assay for small molecule agonists of androgen receptor signaling (AID 588515; active = well fitted curve in the direction sought with a large enough effect in the signal ratio, with a control signal flat; the % refers to the signal ratio); conditions: AR-UAS-bla HEK293, beta-lactamase ratio, agonist 16 h; stronger effect = higher value
Chain of Androgen receptor (Homo sapiens) (P10275 whole entry, looked up): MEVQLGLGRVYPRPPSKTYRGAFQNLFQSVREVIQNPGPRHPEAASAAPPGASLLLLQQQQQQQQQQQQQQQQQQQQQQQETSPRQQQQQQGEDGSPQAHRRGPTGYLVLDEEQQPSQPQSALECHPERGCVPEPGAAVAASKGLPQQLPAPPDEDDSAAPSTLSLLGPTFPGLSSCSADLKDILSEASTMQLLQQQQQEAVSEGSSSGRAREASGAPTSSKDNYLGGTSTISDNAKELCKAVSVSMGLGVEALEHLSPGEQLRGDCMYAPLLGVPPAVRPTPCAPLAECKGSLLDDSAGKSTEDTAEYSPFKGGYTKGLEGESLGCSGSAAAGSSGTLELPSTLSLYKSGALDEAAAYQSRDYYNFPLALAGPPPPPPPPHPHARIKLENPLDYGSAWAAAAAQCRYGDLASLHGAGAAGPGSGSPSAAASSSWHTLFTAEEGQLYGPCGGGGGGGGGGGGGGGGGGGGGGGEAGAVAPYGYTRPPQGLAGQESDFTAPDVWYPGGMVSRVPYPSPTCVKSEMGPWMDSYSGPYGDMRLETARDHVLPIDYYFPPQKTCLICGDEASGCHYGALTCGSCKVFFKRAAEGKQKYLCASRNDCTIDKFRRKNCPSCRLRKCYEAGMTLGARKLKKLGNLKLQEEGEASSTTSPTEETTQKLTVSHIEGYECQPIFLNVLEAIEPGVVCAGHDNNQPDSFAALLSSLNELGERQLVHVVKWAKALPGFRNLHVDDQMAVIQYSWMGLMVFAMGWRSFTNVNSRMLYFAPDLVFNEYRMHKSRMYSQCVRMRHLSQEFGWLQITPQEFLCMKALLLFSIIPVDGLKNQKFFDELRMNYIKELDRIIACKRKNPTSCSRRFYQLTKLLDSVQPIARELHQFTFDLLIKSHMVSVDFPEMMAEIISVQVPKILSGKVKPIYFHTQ
In short: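 Stimulation of an AR-responsive β-lactamase reporter in GripTite HEK293 cells was measured after 16 h compound exposure at 37 °C, via CCF4 fluorescence after 2 h RT. EC50 from Hill fits, normalized to R1881 at 30 nM.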

[8] = target: Glucocorticoid receptor (Homo sapiens) (UniProt P04150); test: qHTS assay for small molecule agonists of glucocorticoid receptor signaling (AID 588532; active = well fitted curve in the direction sought with a large enough effect in the signal ratio, with a control signal flat; the % refers to the signal ratio); conditions: HeLa MMTV-bla, beta-lactamase ratio, agonist, 18 h; activation: stronger effect = higher value, percent of dexamethasone control, DMSO zero
Chain of Glucocorticoid receptor (Homo sapiens) (P04150 whole entry, looked up): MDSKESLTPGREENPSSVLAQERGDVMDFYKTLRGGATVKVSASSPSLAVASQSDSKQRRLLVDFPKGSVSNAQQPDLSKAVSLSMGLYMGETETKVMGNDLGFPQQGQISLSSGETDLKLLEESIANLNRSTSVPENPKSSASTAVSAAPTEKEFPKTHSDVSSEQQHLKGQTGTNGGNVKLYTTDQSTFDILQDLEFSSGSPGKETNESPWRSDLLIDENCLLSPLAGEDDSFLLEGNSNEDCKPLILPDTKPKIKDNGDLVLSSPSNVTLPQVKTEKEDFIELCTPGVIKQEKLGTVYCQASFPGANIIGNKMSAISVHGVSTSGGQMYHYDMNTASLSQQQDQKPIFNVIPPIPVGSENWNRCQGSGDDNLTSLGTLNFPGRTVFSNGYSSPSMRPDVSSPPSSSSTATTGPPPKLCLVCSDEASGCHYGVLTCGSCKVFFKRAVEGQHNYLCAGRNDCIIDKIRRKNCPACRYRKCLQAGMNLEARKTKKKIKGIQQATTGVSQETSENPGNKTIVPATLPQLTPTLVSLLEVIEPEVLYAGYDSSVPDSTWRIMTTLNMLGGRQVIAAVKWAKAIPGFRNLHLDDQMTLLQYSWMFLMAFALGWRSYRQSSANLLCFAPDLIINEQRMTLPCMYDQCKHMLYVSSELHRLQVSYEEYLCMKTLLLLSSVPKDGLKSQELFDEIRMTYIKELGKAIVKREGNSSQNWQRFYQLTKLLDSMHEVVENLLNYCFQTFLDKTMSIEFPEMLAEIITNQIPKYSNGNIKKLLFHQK
In short: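 Titration series, up to 92 uM, applied to GRE-bla HeLa cells for 18 h at 37 C. Detection by CCF4 FRET substrate after 2 h at RT.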

[9] = target: Peroxisome proliferator-activated receptor gamma (Homo sapiens) (UniProt P37231); test: qHTS assay for small molecule agonists of peroxisome proliferator-activated receptor gamma signaling (AID 588536; active = well fitted curve in the direction sought with a large enough effect in the signal ratio, with a control signal flat, not every such curve was filed as active; the % refers to the signal ratio)
In short: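 Compound treatment: 16 h, 37 C, HEK293 GeneBLAzer cells. Detection: CCF4, 2 h RT. Values: Hill-fit EC50, efficacy as % of 2 uM rosiglitazone.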

[10] = target: Peroxisome proliferator-activated receptor delta (Homo sapiens) (UniProt Q03181); test: qHTS assay for small molecule antagonists of peroxisome proliferator-activated receptor delta signaling (AID 588535; active = well fitted inhibition curve with a large enough effect in the signal ratio, with a control signal flat, not every such curve was filed as active; the % refers to the signal ratio)
Chain of Peroxisome proliferator-activated receptor delta (Homo sapiens) (Q03181 whole entry, looked up): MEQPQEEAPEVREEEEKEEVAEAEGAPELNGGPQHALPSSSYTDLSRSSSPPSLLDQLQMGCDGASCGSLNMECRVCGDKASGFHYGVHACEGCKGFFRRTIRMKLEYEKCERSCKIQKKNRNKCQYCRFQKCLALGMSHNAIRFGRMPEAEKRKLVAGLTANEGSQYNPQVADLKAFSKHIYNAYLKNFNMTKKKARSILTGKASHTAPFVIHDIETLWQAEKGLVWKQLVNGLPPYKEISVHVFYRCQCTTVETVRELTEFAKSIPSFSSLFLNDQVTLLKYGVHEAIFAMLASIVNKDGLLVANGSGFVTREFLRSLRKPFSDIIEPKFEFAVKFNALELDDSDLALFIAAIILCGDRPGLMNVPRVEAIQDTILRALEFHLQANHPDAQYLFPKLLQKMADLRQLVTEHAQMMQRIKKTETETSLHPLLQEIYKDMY
In short: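 Compounds tested in titration on PPAR-delta-UAS-bla HEK293T cells grown in charcoal/dextran-stripped serum (2%); beta-lactamase activity read via CCF4 emission at 460 and 530 nm.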

[11] = target: Androgen receptor (Homo sapiens) (UniProt P10275); test: qHTS assay for small molecule antagonists of androgen receptor signaling (AID 588516; active = well fitted curve in the direction sought with a large enough effect in the signal ratio, with a control signal flat, not every such curve was filed as active; the % refers to the signal ratio)
In short: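 AR-UAS-bla GripTite HEK 293 cells (2000/well) treated with compound titrations plus 10 nM R1881 for 16 h at 37C. Beta-lactamase read by CCF4 FRET (460/530 nm); IC50 from Hill fits, normalized to R1881 and DMSO control wells.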

CCCCCCCCCCCCCCC(Br)C(=O)O (configuration not stated)
Potency [1]: inactive
Potency [2]: inactive
Potency [3]: inactive
Potency [4]: 21.7 µM (active)
activation [5]: 5.98%
outcome [6]: inactive

CNC(=O)O/N=C/C(C)(C)S(C)(=O)=O
Potency [1]: inactive
activation [7]: 1.32%
activation [8]: 9.32%
Potency [9]: inactive
outcome [6]: inactive

CCC(C)(C)c1ccc(O)c(C(C)(C)CC)c1
Potency [1]: inactive
Potency [2]: inactive
activation [8]: 5.63%
Potency [10]: inactive
Potency [4]: 61.1 µM (active)

Clc1ccc(C2(Cn3cncn3)CC(Br)CO2)c(Cl)c1 (configuration not stated)
Potency [1]: inactive
Potency [2]: inactive
activation [8]: -0.813%
Potency [10]: inactive
Potency [9]: inactive
Potency [3]: inactive
activation [5]: -2.79%

CCOP(=S)(OCC)SCSP(=S)(OCC)OCC
Potency [1]: inactive
activation [8]: -1.05%
Potency [10]: inactive
Potency [9]: inactive
Potency [3]: inactive

O=C(O)C1(O)c2ccccc2-c2ccc(Cl)cc21 (configuration not stated)
Potency [1]: inactive
activation [7]: -1.34%
activation [8]: -12.8%
Potency [4]: 48.6 µM (active)
outcome [6]: inactive

CCOc1nc(F)cc2nc(S(=O)(=O)Nc3c(Cl)cccc3Cl)nn12
Potency [1]: inactive
outcome [6]: inactive

O=C(O)C(F)(F)C(F)(F)C(F)(F)C(F)(F)C(F)(F)C(F)(F)C(F)(F)C(F)(F)F
Potency [1]: inactive
Potency [2]: inactive
activation [8]: -0.386% and 5.13%
Potency [10]: inactive
Potency [4]: 24.3 µM (active)
outcome [6]: inactive

ClCc1ccccc1Cl
activation [7]: 1.96%
Potency [11]: inactive
Potency [2]: inactive
activation [8]: -3.29%
Potency [9]: inactive
Potency [3]: inactive
outcome [6]: inactive

CCOP(=S)(OCC)SC(CCl)N1C(=O)c2ccccc2C1=O (configuration not stated)
activation [7]: -16.4%
Potency [11]: inactive
Potency [4]: 27.3 µM (active)
activation [5]: -1.92%

CC(C)C1(C)N=C(c2nc3ccccc3cc2C(=O)O)NC1=O (configuration not stated)
Potency [1]: inactive
Potency [3]: inactive
activation [5]: -0.622%

CCOP(=O)(OCC)OP(=O)(OCC)OCC
activation [7]: 5.85%
Potency [11]: inactive
Potency [2]: inactive
Potency [10]: inactive
Potency [9]: inactive
Potency [3]: inactive
Potency [4]: inactive
activation [5]: -0.353%

CCCOc1nn(C(=O)NS(=O)(=O)c2ccccc2C(=O)OC)c(=O)n1C
activation [7]: 9.43%
Potency [11]: inactive
activation [8]: -2.11%
Potency [10]: inactive
Potency [3]: inactive
Potency [4]: inactive
activation [5]: -2.67%
outcome [6]: inactive

CC1(C)CON(Cc2ccccc2Cl)C1=O
Potency [1]: inactive
Potency [10]: inactive
Potency [9]: inactive
Potency [3]: inactive
Potency [4]: inactive
activation [5]: 0.414%
